# Compound activity as filed in PubChem BioAssay.
# Rac1 wt GTP bind = wildtype Rac1 GTP binding modulators, primary screen, biochemical, GST-Rac1 beads, flow cytometry, multiplex; Ras-related C3 botulinum toxin substrate 1 (Homo sapiens), P63000; fluorescent GTP binding; actives lie on both sides; 0 = cold GTP competed, 100 = untreated; GTP binding activity (% of control), % at 10 µM; actives 0.27% (n = 190,000); AID 757, 2007;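 active = GTP binding activity at least 20 points away from the 100% control level, either lower or higher; inconclusive = compound flagged as likely green fluorescent, judged across all proteins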
# Rab2A wt mod = modulators of GTP binding to Rab2A wildtype, primary screen, biochemical, dog, bead-based flow cytometry, multiplex | Ras-related protein Rab-2A (Canis lupus familiaris), P61105 | GST-Rab2 wt beads, Bodipy-GTP binding | GTP binding activity, % at 10 µM | actives 0.19% (n = 190,000);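 active = GTP binding activity at least 20 points away from 100%, either lowered or raised; inconclusive = signal likely due to the compound's own green fluorescence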;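 also: 0% = beads with excess unlabeled GTP and 100% = no-compound control corrected for plate trend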
# Rac1 act GTP bind = GTP binding modulators of activated mutant Rac1, primary screen, biochemical, bead-based flow cytometry, multiplex, fluorescent GTP. Ras-related C3 botulinum toxin substrate 1 (Homo sapiens), P63000. GST-Rac1 activated beads; actives lie on both sides; 100% means binding = to untreated wells. percent activity (GTP binding), % at 10 µM. actives 0.11% (n = 190,000). AID 764, 2007;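 active = GTP binding at least 20 percentage points away from the 100% baseline, in either direction, so actives lie on both sides; inconclusive = Compound likely fluorescent itself, or too few beads counted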
# Cdc42 wt GTP = modulators of GTP binding to wildtype Cdc42, primary screen, biochemical, multiplex bead flow cytometry, Bodipy-GTP | actives 0.2% (n = 190,000) | percent activity (GTP binding), % at 10 µM | GST-Cdc42 beads; actives lie on both sides | Cell division control protein 42 homolog (Homo sapiens), P60953;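 active = percent activity GTP binding at least 20 points away from the 100% baseline, either down as inhibitor or up as activator; inconclusive = compound flagged as likely green fluorescent from well-wide comparison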;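 also: median bead fluorescence of bound Bodipy-FL-GTP at 100 nM; 0% = excess unlabeled GTP control and 100% = no compound control; below 100% means less GTP binding so inhibitor and above means activator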
# Rab7 wt modul = modulators of GTP binding to Rab7, primary screen, biochemical, wildtype, multiplex bead flow cytometry; Rab7 GTPase wild type (dog), Bodipy-FL-GTP binding; actives 0.055% (n = 190,000); AID 758, 2007; GTP binding activity (percent of control), % at 10 µM; GST-Rab7 beads, fluorescent GTP binding; actives lie on both sides; untreated = 100%, excess cold GTP = 0%;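 active = fluorescent GTP binding to Rab7 beads changed by at least 20 points from the 100% baseline, either direction, mostly lower; inconclusive = compound itself probably fluorescent, or too few beads counted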;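 also: median green fluorescence of bound Bodipy-FL-GTP per Rab7 bead population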
# HRas wt GTP bind = modulators of GTP binding to HRas wildtype, primary screen, biochemical, bead-based flow cytometry, multiplex | GTPase HRas (Homo sapiens), P01112 | GST-Ras wt beads, Bodipy-FL-GTP binding; actives lie on both sides | GTP binding activity, % at 10 µM | actives 0.14% (n = 190,000);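 active = GTP binding activity at least 20% away from the 100% baseline, either lowered as inhibitor or raised as activator; inconclusive = flagged as likely green fluorescent, judged across all proteins in the well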;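 also: 0% = unlabeled GTP competition control and 100% = no-compound control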
# Target sequence (P01112 whole entry, looked up): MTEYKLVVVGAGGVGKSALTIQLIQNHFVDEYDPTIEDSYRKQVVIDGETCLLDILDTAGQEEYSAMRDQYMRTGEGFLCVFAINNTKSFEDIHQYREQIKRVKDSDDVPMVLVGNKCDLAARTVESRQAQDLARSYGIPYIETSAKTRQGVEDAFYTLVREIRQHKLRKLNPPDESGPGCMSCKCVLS
# Active calls of the source: *; ? = inconclusive; [ ] = dose if it differs, or a comment. Only some compounds are listed: those with a hit (about 0.37% of all), similar ones and a draw of the others.
SMILES,Rac1 wt GTP bind,Rab2A wt mod,Rac1 act GTP bind,Cdc42 wt GTP,Rab7 wt modul,HRas wt GTP bind
Cc1ccc(/C=N/N(C)C2=NS(=O)(=O)c3ccccc32)o1,64.0*,65.0*,82.0,64.0*,90.0,66.0*
O=C(Nc1c2c(nn1-c1ccc(F)cc1)CS(=O)C2)c1ccc(S(=O)(=O)N2CCOCC2)cc1 (stereo not given),99.0,97.0,98.0,98.0,102.0,98.0
COc1ccc(/C=C2\SC(=S)NC2=O)cc1OS(=O)(=O)c1ccc(NC(C)=O)cc1,135.0*[activator],108.0,110.0,108.0,118.0,111.0
CCCn1nc([N+](=O)[O-])c(C(C#N)c2nc3ccccc3o2)c(Cl)c1=O (stereo not given),100.0,95.0,93.0,96.0,98.0,98.0
COc1ccc(C(CC(=O)O)NC(=O)c2cc3cc(Br)ccc3oc2=O)cc1OC (stereo not given),80.0,76.0*,76.0*,77.0*,83.0,83.0
Cc1ccc(N=Nc2c(=O)[nH]n3c(C)cc(C)nc23)cc1,98.0,100.0,95.0,100.0,99.0,97.0
O=c1[nH]c(=O)c2nnc(N/N=C\c3ccc(O)cc3)nc2[nH]1,54.0*,59.0*,74.0*,60.0*,92.0,63.0*
CN1CCN(c2ccc(Cl)cc2NC(=O)CCN2C(=O)c3ccccc3C2=O)CC1,101.0,101.0,99.0,104.0,98.0,100.0
N#CC1(C#N)CC(C=O)=C(N)C1(C#N)CC(=O)C12CC3CC(CC(C3)C1)C2 (stereo not given),96.0,91.0,100.0,87.0,95.0,91.0
O=C(CCc1nc2ccccc2[nH]c1=O)OCC(=O)N1CCc2ccccc21,130.0*[activator],107.0,106.0,114.0,103.0,106.0
COc1ccc(-n2cc(-c3ccccc3)c3c(=O)[nH]cnc32)cc1,121.0*[activator],106.0,104.0,110.0,104.0,108.0
CCOc1ccccc1CN1CCN(C2CCSCC2)CC1CCO (stereo not given),102.0,98.0,99.0,97.0,103.0,98.0
Cc1noc(C)c1COc1ccc(C(=O)OCC(=O)NCc2ccccc2Cl)cc1,102.0,96.0,98.0,100.0,104.0,99.0
O=S(=O)(c1cccs1)N1CCC(CO)(Cc2cccc(F)c2)CC1,99.0,98.0,96.0,96.0,102.0,98.0
